FH mod: Identification of activators of human fumarate hydratase by quantitative high-throughput screening. Fumarate hydratase, mitochondrial (Homo sapiens), P07954. Potency, µM (series often up to 79.9 µM), for the others: at the top dose activity change, negative = inhibition, usual class: inhibitors. FH coupled MDH/diaphorase resazurin fluorescence, 15 min. 54,000 tested, 0.22% active; also: % is scaled to controls: 0 for no effect and ±100 for the full control effect; the screen sought activators but most active calls are inhibition curves; nearly all actives have a fitted effect of over 45% in size
Target sequence (P07954 whole entry, looked up): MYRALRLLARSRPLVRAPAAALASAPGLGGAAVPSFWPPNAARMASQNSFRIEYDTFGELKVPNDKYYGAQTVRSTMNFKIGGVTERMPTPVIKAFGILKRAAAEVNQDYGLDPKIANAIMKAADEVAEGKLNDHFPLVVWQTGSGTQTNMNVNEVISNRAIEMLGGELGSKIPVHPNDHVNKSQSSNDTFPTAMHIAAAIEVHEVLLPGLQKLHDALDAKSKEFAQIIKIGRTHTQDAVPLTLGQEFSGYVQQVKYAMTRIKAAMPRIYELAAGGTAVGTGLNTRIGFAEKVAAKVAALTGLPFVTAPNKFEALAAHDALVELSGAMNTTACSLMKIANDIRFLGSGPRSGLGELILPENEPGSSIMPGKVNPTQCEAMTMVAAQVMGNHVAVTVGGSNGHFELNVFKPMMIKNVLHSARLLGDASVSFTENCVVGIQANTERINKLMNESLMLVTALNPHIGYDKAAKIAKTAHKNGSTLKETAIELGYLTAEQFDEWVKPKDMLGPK
S16 F2sN tox: toxic to S16 Pmp22-F2sN Schwann cells; S16 Pmp22-F2sN Schwann cells viability, CellTiter-Glo, 24 h; Potency, µM (top dose mostly 57.5 µM), for the others: top-dose activity change, negative = cytotoxicity, hits mostly cytotoxic; 43,000 tested, 0.48% active; AID 1508642; also: % is scaled to controls: 0 for no effect and ±100 for the full control effect; nearly all actives have a fitted effect of over 65% in size
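Used to flag compounds lowering reporter output through toxicity, this quantitative HTS measures ATP-based CellTiter-Glo luminescence in S16 Pmp22-F2sN Schwann cells after 24 h compound exposure at 37C.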
HTT-AS promoter: activates huntingtin-antisense promoter activity; HEK293 HTT-AS promoter firefly luciferase reporter, 24 h; response scale: percent change from vehicle, -100% = no light; AID 1508624; Potency, µM (top dose mostly 57.5 µM), inactives show at the top dose activity change, positive = activation, hits mostly activators; 48,000 tested, 0.24% active; also: nearly all actives have a fitted effect of over 55% in size
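HEK293 luciferase promoter-reporter cells (2,500/well) plated 24 h, then compounds added at up to 57.5 uM final for 24 h at 37 °C. Firefly luminescence by Dual-Glo, normalized to vehicle (0%) and zero RLU (-100%).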
HTT prom inh: inhibitors of huntingtin promoter activity | HEK293 HTT promoter firefly luciferase reporter, 24 h | Potency, µM (titrated, usually from 57.5 µM), for the others: top-dose activity change, negative = inhibition, usual class: inhibitors | 48,000 tested, 0.93% active | AID 1508623; also: nearly all actives have a fitted effect of over 50% in size
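Firefly luciferase signal from promoter-reporter HEK293 cells was scaled between vehicle (0%) and zero RLU (-100%). Compounds were tested at final concentrations of up to 57.5 uM over 24 h at 37 degrees C. PTC124 at 50 uM final served as control inhibitor.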
PMP22 txn prim: modulates PMP22 transcription in S16 Schwann cells | S16 Pmp22-F2sN Schwann cells (luciferase reporters placed in the Pmp22 gene), FLuc/NLuc coincidence luminescence, 24 h | 43,000 tested, 2% active | Potency, µM (titrated, usually from 57.5 µM), without a hit: top-dose activity change, negative = inhibition, most hits filed as inhibitors; active = clear falling dose curves in both reporters; inconclusive = both reporters move, but less clearly or upward; inactive = either reporter flat; the % is the NLuc reporter signal; also: % is scaled to controls: 0 for no effect and ±100 for the full control effect
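Luminescent read-out of sequential FLuc and NLuc signals from a reporter embedded in the Pmp22 3' UTR of S16 Schwann cells, taken after 24 h compound exposure at 37C; compounds reducing both signals score as inhibitors of expression.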
pS6 MEF inh: inhibitors of mTORC1 signaling in Tsc2-/- p53-/- MEF cells | Potency, µM (series often up to 38.3 µM), inactives show at the top dose activity change, negative = inhibition, most hits filed as inhibitors | Tsc2-/- p53-/- MEF, phospho-rpS6 immunofluorescence/PI, 24 h | AID 493208 | 44,000 tested, 0.78% active;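 also: plate controls were DMSO for no effect and rapamycin for full effect; nearly all actives have a fitted effect of over 50% in size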
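Immunofluorescence of rpS6 phosphorylation in Tsc2-/-, p53-/- MEFs after 24 h compound exposure, normalized to propidium iodide signal. Activity is expressed as % positive cells, thresholded with 7.5 nM rapamycin.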
* hit, by the source's call; ? = inconclusive; · = no result shown; [ ] = remark or other dose. Shown are actives, neighbours in structure and some others; about 3.3% of the full set was active somewhere. Unless noted, calls follow the shape of the dose curve; as a rule, active = well fitted curve in the direction sought with a large enough effect; inconclusive = small, poorly fitted or top-dose-only effect, or another doubt; inactive = no such curve, though single readings can be large; an effect the other way counts as inactive or inconclusive. Potency is read from the fitted curve at half-maximal effect.

SMILES	FH mod	S16 F2sN tox	HTT-AS promoter	HTT prom inh	PMP22 txn prim	pS6 MEF inh
Cc1ccc(CCNC(=O)c2c[nH]c3ccc(S(=O)(=O)Nc4cccc(C(F)(F)F)c4)cc3c2=O)cc1	-15.2%	-20.9%	-43.4%	15.8µM*	?	1.8%
CC(C)(C)NS(=O)(=O)c1cncc(-c2cc(F)c3nc(N)nn3c2)c1	-1.2%	·	·	·	·	·
CC1CCCN(CCCNC(=O)c2cc3c(Cl)nc4ccccc4c3s2)C1 (centres undefined)	-3.8%	?	-32.5%	-27.0%	?	18.5µM*
C=CC(C)(O)C(O)CC1C(C)(O)C(O)C(O)C2C(C)(C)CCCC21C (centres undefined)	2.5%[53.3 µM]	·	·	·	·	·
CN(C)c1ccc(C(=O)Nc2sc(Nc3ccccc3)nc2C(N)=O)cc1	8.7%	-1.1%	-41.9%	?	-16.9%	4.65µM*
O=S(=O)(c1ccc(-c2csc(=Nc3ccc(F)cc3)n2CCCCCCO)cc1)N1CCCC1	?	17.8µM*	-91.9%	?	8.8µM*	?
COc1ccc(-n2c(-c3ccco3)nc3c(cnn3-c3ccc(Cl)cc3)c2=O)cc1	-21.8%	-28.7%	-53.2%	35.5µM*	?	1.8%
COC(=O)c1c(-c2ccc(Cl)cc2)noc1N1CCN(c2ccccc2F)CC1	-6.1%	9.8%	-18.6%	-2.5%	5.8%	0.8%
COc1cc(NC(=O)CSc2nc(-c3ccco3)cc(C(F)(F)F)n2)cc(OC)c1OC	-9.1%	-15.9%	-74.6%	12.6µM*	-112.5%	-9.8%
COc1ccc(S(=O)(=O)c2c(Nc3ccccc3F)sc(C(=O)c3cccc(OC)c3)c2N)cc1	-14.2%	?	-42.3%	?	4.01µM*	-26.7%
Cc1cc(OCC(=O)NCC2(N3CCN(C)CC3)CCCCC2)cc(C)c1Cl	1.7%	?	-16.8%	-17.8%	?	5.85µM*
Nc1nc(OCc2cc(Br)cs2)c2[nH]cnc2n1	2.9%	·	·	·	·	·
CCCn1ccc2c(OCC(=O)Nc3ccc(C(F)(F)F)cc3)cccc2c1=O	5.6%	5.1%	-11.7%	-9.3%	-5.7%	-4.2%
COc1ccc(NC(=O)CCCS(=O)(=O)c2nc(-c3ccc(OC)c(OC)c3)cc(C(F)(F)F)n2)cc1OC	-11.6%	4.47µM*	-73.8%	-9.4%	4.47µM*	11.7µM*
CC(C)Cn1c(-c2ccc(S(=O)(=O)N3CCCC3)cc2)csc1=Nc1ccccc1	-9.4%	?	-19.0%	?	?	-28.6%
CCOc1ccccc1NC(=O)c1nc(S(=O)(=O)Cc2cccc(C)c2)ncc1Cl	-2.7%	3.16µM*	-22.4%	5.7%	1.68µM*	?
CCc1cccc(C)c1Nc1c(-c2cccc(O)c2)nc2sccn12	?	8.1%	-22.2%	-9.6%	?	9.4%
COc1ccc(N2C(=O)CSC23C(=O)N(Cc2cccc(C(F)(F)F)c2)c2ccccc23)cc1 (centres undefined)	-16.8%	-19.6%	-38.8%	?	?	-5.2%
Cc1cc(C)c(S(=O)(=O)NCC(c2ccco2)S(=O)(=O)c2cccs2)c(C)c1 (centres undefined)	-10.8%	17.8µM*	-16.8%	?	?	-4.7%
